Compound activity as filed in PubChem.
A selection: hits, their analogues and other compounds. The true share with any hit is near 3.8%.
HSF1 activator: increases HSF-1 driven luciferase reporter signal; NIH3T3-HGL HSF-1 luciferase reporter, MG132, 8 h; 100% = twice DMSO control signal; activation, % at 9 µM; 300,000 compounds, 1.7% hits; AID 504408;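 active = mean replicate activation of at least 50% with a set share of replicates each reaching 50%; inconclusive = only one of those two conditions met; inactive = mean below 50% and too few replicates reaching it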
NALP1 inh: blocks the NALP1 inflammasome reconstituted in yeast; S. cerevisiae NALP1/ASC/caspase-1 growth, X-gal OD620, 72 h; inhibition, % at 10 µM; 280,000 compounds, 0.61% hits; AID 2071; in the data active = inhibition mostly above about 24%, no sharp cut-off; inactive = mostly below about 32%
Hsp70 act: transcriptional activators of Hsp70. HeLa Hsp70 promoter luciferase reporter, luminescence; scaled: vehicle 0, proteasome-inhibitor control 100%. activation, % at 10 µM. 200,000 compounds, 0.04% hits. AID 1203;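 active = activation above the mean across all tested compounds plus 3 SD, cutoff set per campaign, cut at about 5.5% in these data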
pCIP destab: lowers stability of the mouse p/CIP coactivator protein; F442A p/CIP-EGFP cells, EGFP fluorescence, 16 h; AID 1984; 290,000 compounds, 0.01% hits; decrease of EGFP signal, % at 10 µM; Q05BA5;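 active = EGFP signal decrease of at least 30% at 10 µM or well 3 SD below plate mean, unless failing retest; inactive = the rest, including hits failing retest or dose response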
HSF1 inhib: HSF1 inhibition | AID 2098 | NIH3T3-HGL HSE-luciferase, MG132-induced, luminescence 8 h; hits give low values | 300,000 compounds, 0.77% hits | activity change, negative = inhibition, % at 7.5 µM (by protocol);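 active = more than half of replicate wells show activity change below -50%, luminescence cut by over half; inconclusive = some wells, but at most half, below -50%; inactive = no replicate well below -50%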;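 also: luciferase reports HSF-1 transcriptional activity via heat shock element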
HSP90 refold inh: inhibitors of HSP90 luciferase refolding in rabbit reticulocyte lysate. luciferase refolding luminescence, 3 h. 290,000 compounds, 0.91% hits. inhibition, % at 5.6 µM;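 active = inhibition above the screen-wide mean plus 3 SD, computed separately per campaign, cut at about 16% in these data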;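 also: inhibitors lower the luminescence because luciferase stays unfolded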
Of the large screens only hits and unclear results are named; the others gave an inactive call.

Cc1ccc(C)c(Cn2c(C(=O)O)c(C=O)c3ccccc32)c1	NALP1 inh 27.5
CCOC(=O)C1(CCc2ccccc2)CCN(Cc2cccc3c2OCO3)CC1	none
CC(C)[C@]12O[C@H]1[C@@H]1O[C@]13[C@]1(O[C@H]1C[C@H]1C4=C(CC[C@@]13C)C(=O)OC4)[C@@H]2O	HSF1 inhib -67.8
COc1cc2c(cc1OC)CN(c1ccc([N+](=O)[O-])c(C(F)(F)F)c1)CC2	HSF1 activator 121.2
CC(=O)C1(c2ccccc2)CCN(C(=O)C2CCC(=O)N(CCc3cccc(F)c3)C2)CC1 (configuration not stated)	none (no result: Hsp70 act)
COP(=O)(OC)C(Nc1ccccc1)c1ccccc1 (configuration not stated)	none (no result: Hsp70 act)
CCOC(=O)C1(CCc2ccccc2)CCN(Cc2csc(C(C)=O)c2)CC1	NALP1 inh 27.2
C=C1C(=O)[C@@]23C[C@H]4[C@@H]5[C@@]6(C)CCC[C@@]57[C@@H]2[C@@H](O)[C@@H]1C[C@H]3[C@H]7N4C6	none (no result: NALP1 inh, Hsp70 act, pCIP destab, HSP90 refold inh)
COc1ccc2c(c1)C1(C(=O)O)CC=CCC1(C(=O)O)C2 (configuration not stated)	none (no result: NALP1 inh, Hsp70 act, pCIP destab, HSP90 refold inh)
c1ccc2sc(NC3=NCCN3)nc2c1	NALP1 inh 103.9
Cc1cc(C)nc(N2Cc3ccccc3C2=N)n1	none
CSc1ccc(C(=O)C2CCCN(Cc3cccnc3)C2)cc1 (configuration not stated)	HSF1 activator 104.1
CC1=NOC2(C)Nc3ncnn3C(c3ccccc3)C12 (configuration not stated)	NALP1 inh 35.6
COc1ccc(NC(=O)N2C[C@@H]3C[C@@H](C2)c2cccc(=O)n2C3)cc1	none (no result: Hsp70 act)
O=C(c1cn(Cc2ccccc2F)c2ncccc12)C(F)(F)F	none (no result: Hsp70 act)
Cc1cc(OCC(=O)NCc2ccncc2)c2c3c(c(=O)oc2c1)CCCC3	none (no result: Hsp70 act)
CC(C)CNC(=O)c1c(N)n(Cc2ccco2)c2nc3ccccc3nc12	HSF1 activator 55.7
CN1CC(C(=O)c2cccc(C(F)(F)F)c2)C(c2ccc(Cl)cc2)C1 (configuration not stated)	none (no result: Hsp70 act)
C/C(=C\c1ccc(N(C)C)cc1)[N+](=O)[O-]	none
CCNc1cc(N2CCN(C)CC2)ccc1[N+](=O)[O-]	none
CCCC[N+]12CCC(CC1)C(C(O)(c1ccccc1)c1ccccc1)C2 (configuration not stated)	HSF1 inhib -65.3 (no result: Hsp70 act)
O=C1NC(=S)N(C2CC2)C(=O)/C1=C/c1ccc2c(c1)CCN2CCCCl	HSF1 inhib -78.9
C=C1C(=O)O[C@H]2C[C@@H](C)[C@@H]3C=CC(=O)[C@@]3(C)C[C@H]12	HSF1 inhib -63.9 (no result: Hsp70 act, HSP90 refold inh)
C=C1C(=O)O[C@@H]2C[C@@H](C)[C@@H]3C=CC(=O)[C@@]3(C)[C@@H](OC(=O)CC(=O)O[C@H]3[C@@H]4C(=C)C(=O)O[C@@H]4C[C@@H](C)[C@@H]4C=CC(=O)[C@]43C)[C@H]12	HSF1 inhib -95.7 (no result: Hsp70 act, HSP90 refold inh)
CCOP(=O)(/C=C(\Cl)c1ccccc1)C(O)c1ccc(F)cc1 (configuration not stated)	none (no result: Hsp70 act)
COCCNC(=O)c1c(NC(=O)c2ccc(Br)o2)n(Cc2ccccc2)c2nc3ccccc3nc12	HSF1 activator 65.9
COc1ccc(CN2CC=C(c3ccc(F)cc3)CC2)cc1Br	HSF1 inhib -67.9 (no result: Hsp70 act)
CN(C)c1ccc(/C=C/[N+](=O)[O-])cc1	NALP1 inh 79.5
CSCCC(NC(=O)CCC(=O)OC1CC[C@H]2[C@@H]3CC[C@H]4CC(=O)CC[C@]4(C)[C@H]3CC[C@]12C)C(=O)O (some centres not stated)	none (no result: Hsp70 act)
Cc1ccc2c(c1)N(C(=O)CCC(=O)N1CCC3(CC1)OCCO3)CCO2	HSF1 inhib -50.9 (no result: Hsp70 act)
CC1CCC/C=C/C2CC(O)CC2C(O)/C=C/C(=O)O1 (configuration not stated)	NALP1 inh 40.0
COc1ccc2nc(NC3=NCCN3)sc2c1	NALP1 inh 93.1
Brc1cccc(CNCCc2ccc3c(c2)OCO3)c1	none (no result: Hsp70 act)
O=C(Nc1ccc(F)c([N+](=O)[O-])c1)N1C[C@H]2C[C@@H](C1)c1cccc(=O)n1C2	none (no result: Hsp70 act)
O=Cc1c(C(=O)O)n(Cc2ccccc2F)c2ccccc12	none (no result: Hsp70 act)
CN1C(=O)C(=Cc2ccccc2OCc2ccc(Cl)cc2)C(=O)N(C)C1=O	HSF1 activator inconclusive, NALP1 inh 44.3
COc1ccc(OC)c(CC(=O)N(C)C2CCCN(Cc3ccccc3F)C2)c1 (configuration not stated)	none (no result: Hsp70 act)
CCN(CC)c1ccc(CN2CC=C(c3ccc(F)cc3)CC2)cc1	none
Cc1cc(C)nc(-n2c(C)nc3cc(Cl)ccc3c2=O)c1	HSF1 inhib -77.9
O=C(CF)NC(NC(=S)Nc1ccccc1O)C(Cl)(Cl)Cl (configuration not stated)	HSF1 activator 53.9
CN1CCN(Cc2cc(=O)n3ccsc3n2)CC1	none (no result: Hsp70 act)
CC(C)(CN)CC(=O)O	HSF1 activator 82.7 (no result: Hsp70 act)
CCc1ccc(N2C(=O)NC(=O)/C(=C\c3cccn3CCOc3ccc(C(C)C)cc3)C2=O)cc1	HSP90 refold inh 31.0
COc1cccc(C2CC3C(=O)C=CC2N3Cc2ccccc2)c1 (configuration not stated)	NALP1 inh 69.4
Cc1cc(OCC(=O)N2CCC(C(=O)O)(c3ccccc3)CC2)c2c(C)c(C)c(=O)oc2c1	none (no result: Hsp70 act)
Cc1ccc2c(c1)C1CN(C)CCC1N2C(=O)Nc1cccc(C(F)(F)F)c1 (configuration not stated)	HSF1 inhib -70.4
CSc1ccc(C(=O)C2CCCN(Cc3cc4ccccc4[nH]3)C2)cc1 (configuration not stated)	none
CC(C)(C)N1Cc2ccccc2C1=N	NALP1 inh 42.9
Nc1c2c(nc3sc4c(c13)CCCC4)CCCCC2	NALP1 inh 54.3
CCCN(CCC)C1Cc2cc(OC)c(OC)cc2C1	none (no result: NALP1 inh, Hsp70 act, pCIP destab, HSP90 refold inh)
COCCCNC(=O)c1c(N)n(Cc2ccco2)c2nc3ccccc3nc12	HSF1 activator 114.9 (no result: Hsp70 act)
COc1ccc(NC2=NCC(C)S2)cc1 (configuration not stated)	none
Cc1cccc(-c2nc3ccc(C(=O)N4CCC5(CC4)OCCO5)cc3nc2-c2cccc(C)c2)c1	none (no result: Hsp70 act)
CCN1C(=O)/C(=C/c2ccc3c(c2)CCN3CCCCl)C(=O)NC1=S	none
CCC(CO)(C(=O)OC1CC2CCC(C1)N2C)c1ccccc1 (configuration not stated)	none (no result: Hsp70 act)
COc1ccc(Oc2cc(NC(=O)c3nn(C)cc3[N+](=O)[O-])cc([N+](=O)[O-])c2)cc1	HSF1 inhib -53.8
Cn1c(=O)n(CC(=O)N2CCC3(CC2)OCCO3)c(=O)c2ccccc21	none
O=C(CCc1ccc(O)cc1)N1C[C@H]2C[C@@H](C1)c1cccc(=O)n1C2	none (no result: Hsp70 act)
CCn1c(=O)cc(SCC(=O)N2CCC3(CC2)OCCO3)c2ccccc21	HSF1 activator 68.3
